Test results from PubChem BioAssay (NCI).
“And” between values parts separate entries of the source, which are not always exact repeats. Equal values may be shown once. Compounds without any hit were thinned out: in the full panel of roughly 79,000, 15% have a hit. Values without a mark were called inactive. The source made the active and inactive calls. No stated cut-off is given here; in the data, active means growth inhibition above about 70%; inactive means the rest.

Legend:
[1] = NCI Yeast Anticancer Drug Screen. Data for the rad50 strain (AID 155);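 further: 0% = growth of vehicle-only cultures of the same strain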; settings: S. cerevisiae rad50 strain growth inhibition, active compounds read high
How it was run: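 Inhibition values express reduced yeast growth in compound-treated cultures relative to vehicle-treated controls.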

[2] = NCI Yeast Anticancer Drug Screen. Data for the mec2-1 strain (AID 157); settings: S. cerevisiae mec2-1 strain, active compounds read high
How it was run: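 Growth inhibition is read against vehicle-treated controls after compound exposure of the mec2-1 yeast strain, which is defective in DNA damage repair or cell cycle control.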

[3] = NCI Yeast Anticancer Drug Screen. Data for the sgs1 mgt1 strain (AID 161);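 further: 0% = growth of cultures given vehicle only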; settings: S. cerevisiae sgs1 mgt1 strain, active compounds read high
How it was run: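 Growth of a repair-deficient yeast mutant was monitored after compound treatment and expressed as inhibition relative to vehicle-treated cultures.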

[4] = NCI Yeast Anticancer Drug Screen. Data for the cln2 rad14 strain (AID 165);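 further: 0% = growth equal to vehicle treated cultures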; settings: S. cerevisiae cln2 rad14 strain, active compounds read high
How it was run: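 Growth inhibition, relative to vehicle-treated controls, is the read-out. The test organism is a yeast strain with defined genetic alterations, cln2 rad14.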

[5] = NCI Yeast Anticancer Drug Screen. Data for the bub3 strain (AID 167); settings: S. cerevisiae bub3 mutant strain, active compounds read high
How it was run: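 Steps: expose the mutant yeast strain to compound; grow alongside vehicle-treated cultures; measure growth; express inhibition against the vehicle cultures.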

[6] = NCI Yeast Anticancer Drug Screen. Data for the mlh1 rad18 strain (AID 175); settings: S. cerevisiae mlh1 rad18 strain growth inhibition, active compounds read high
How it was run: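 Cells of a genetically altered yeast strain, deficient in DNA damage repair, were treated with compound. Their growth was then compared with that of vehicle-treated cultures to give inhibition.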

[7] = at 5.0 µM (retest, dose inferred, filed as 0.5)
[8] = at 50.0 µM (retest, dose inferred, filed as 5.0)

| SMILES | growth inhibition [1, 7] | growth inhibition [1, 8] | growth inhibition ([1]; at 50.0 µM) | growth inhibition [2, 7] | growth inhibition [2, 8] | growth inhibition ([2]; at 50.0 µM) | growth inhibition [3, 7] | growth inhibition [3, 8] | growth inhibition ([3]; at 50.0 µM) | growth inhibition [4, 7] | growth inhibition [4, 8] | growth inhibition ([4]; at 50.0 µM) | growth inhibition [5, 7] | growth inhibition [5, 8] | growth inhibition ([5]; at 50.0 µM) | growth inhibition [6, 7] | growth inhibition [6, 8] | growth inhibition ([6]; at 50.0 µM) |
| --- | --- | --- | --- | --- | --- | --- | --- | --- | --- | --- | --- | --- | --- | --- | --- | --- | --- | --- |
| COc1ccc(C(c2ccc(OC)cc2)c2ccccc2C(=O)O)cc1 | -5% | 64% | 37.8% | -14% | 31% | 27.1% | 16% | 48% | 35.1% | 18% | 39% | 35.9% | 20% | 56% | 18.1% | 41% | 73% (active) | 54.9% |
| CC1=CC(O)(c2nc3ccccc3s2)CC(C)(C)C1 (centres undefined) | 3% | 60% | 69.7% | 6% | 61% | 56.1% | -1% | 61% | 64.2% | -2% | 51% | 47.7% | 15% | 31% | 41.4% | -2% | 69% | 66.4% |
| O=C1C(=C2C(=O)c3ccccc3[N+]2=O)N([O-])c2ccccc21 | -2% | 36% | 69% | -6% | 59% | 56% | -3% | 52% | 84.3% (active) | -10% | 15% | 68% | -6% | 31% | 57.8% | -5% | 56% | 85.5% (active) |
| CCN1CCC(O)(/C=C/c2cccc(C)c2)C(C(=O)/C=C/c2cccc(C)c2)C1 (centres undefined) | 42% | 96% (active) | 91% (active) | 41% | 98% (active) | 93% (active) | 95% (active) | 92% (active) | 90.8% (active) | 91% (active) | 93% (active) | 90.2% (active) | – | – | – | 64% | 98% (active) | 92.7% (active) |
| O=S1(=O)C=C(c2ccccc2)S(=O)(=O)C=C1c1ccccc1 | -1% | 85% (active) | 89% (active) | 3% | 76% (active) | 89.7% (active) | 0% | 63% | 95.2% (active) | 0% | 94% (active) | 57.9% | -5% | 81% (active) | 91.8% (active) | 0% | 85% (active) | 91.2% (active) |
| O=C(NC1(OC(=O)c2ccc(Cl)cc2)CC1)c1ccc(Cl)cc1 | 6% | 97% (active) | 97.8% (active) | 14% | 98% (active) | 97.9% (active) | 15% | 91% (active) | 95.5% (active) | 25% | 97% (active) | 97.5% (active) | -8% | 98% (active) | 97.1% (active) | 24% | 97% (active) | 96.8% (active) |
| CCC[CH2][Sn]([CH2]CCC)([O]C(=O)c1ccc(C)c(N)c1)[O]C(=O)c1ccc(C)c(N)c1 | 98% (active) | 98% (active) | 91.7% (active) | 92% (active) | 92% (active) | 92% (active) | 96% (active) | 96% (active) | 92.5% (active) | 96% (active) | 96% (active) | 91.3% (active) | 90% (active) | 90% (active) | 89% (active) | 97% (active) | 97% (active) | 87.5% (active) |
| CCOC(=O)C1CN(CCCCCCN2CC(C(=O)OCC)C(=O)C2=O)C(=O)C1=O (centres undefined) | -11% | 4% | 22.1% | 2% | 1% | 3.1% | -21% | 3% | 28.5% | – | – | – | 0% | 2% | 0.05% | -2% | 0% | 30.4% |
| O=C(CCl)Oc1ccc(Sc2ccc(OC(=O)CCl)cc2)cc1 | 6% | 97% (active) | 98.7% (active) | – | – | – | 10% | 97% (active) | 98.8% (active) | 13% | 94% (active) | 96.3% (active) | 1% | 99% (active) | 99.4% (active) | 7% | 99% (active) | 97.9% (active) |
| CCCC(=O)Oc1ccc(OCc2ccccc2)cc1 | – | – | – | -1% | 55% | -15.1% | 0% | 55% | 1.6% | -3% | -15% | -41.8% | 23% | 77% (active) | 75.2% (active) | 0% | 42% | -10.9% |
| CC(C)c1ccc(C2C3=C(N=C4SCC(=O)N42)C(=O)c2ccccc23)cc1 (centres undefined) | 7% | -6% | 86.7% (active) | – | – | – | -6% | 5% | 89.2% (active) | -31% | 8% | 83% (active) | -41% | 41% | 80.3% (active) | -39% | 2% | 42.2% |
| O=NN(CCCl)C(=O)Nc1cc(Cl)ccc1O | -8% | 57% | 86.2% (active) | -8% | 30% | 36.1% | -5% | 46% | 72.5% (active) | – | – | – | -21% | -16% | 37.1% | 5% | 81% (active) | 90.1% (active) |
| CC(=O)CC1CCC(=O)/C=C/C(=O)OC(CC(C)=O)CCC(=O)/C=C/C(=O)O1 (centres undefined) | 20% | 38% | 16.3% | 14% | 47% | -13.5% | 11% | 42% | -6.3% | – | – | – | 9% | 82% (active) | -17.1% | 17% | 56% | -81.7% |
| CC(C)=CCC(OC(=O)CC(C)C)C1=CC(=O)c2c(O)ccc(O)c2C1=O (centres undefined) | – | – | – | 1% | 99% (active) | 89.2% (active) | 1% | 99% (active) | 89.7% (active) | -17% | 99% (active) | 82.2% (active) | 2% | 99% (active) | 86% (active) | 1% | 99% (active) | 87.4% (active) |
| Cc1[nH]nc(C(=O)N(C)C)c1N=NN(C)C | – | – | – | -44% | 91% (active) | 88.8% (active) | -43% | 88% (active) | 82% (active) | -50% | 78% (active) | 79.8% (active) | -65% | 83% (active) | 79.2% (active) | -105% | 90% (active) | 95.6% (active) |
| COc1ccccc1/C=C1\Sc2scc(-c3ccc(O)c(O)c3)[n+]2C1=O | -5% | 99% (active) | 98.9% (active) | -8% | 99% (active) | 98.9% (active) | -11% | 99% (active) | 99.3% (active) | – | – | – | -14% | 99% (active) | 98.8% (active) | 7% | 99% (active) | 99% (active) |
| Cc1cnc(Sc2c([N+](=O)[O-])ncn2C)nc1 | – | – | – | 6% | 7% | 98.2% (active) | 3% | 9% | 63.7% | 0% | 7% | 41.5% | 1% | 4% | 99.5% (active) | -1% | 3% | 80.1% (active) |
| OCC(O)C(O)C(O)C(O)C(SCc1ccccc1)SCc1ccccc1 (centres undefined) | – | – | 9.5% and -3.9% and -5.4% | – | – | -1.5% and -0.6% and 8.55% | – | – | 6.25% and -7.1% and 8.7% | – | – | -9.4% and -3.35% and -11.2% | – | – | -3.7% and -7.25% and 2.05% | – | – | 10.1% and 3.6% and 10.6% |
| O=c1c2ccccc2ncn1Cc1ccccc1[N+](=O)[O-] | – | – | – | -2% | 7% | -9.1% | 0% | 23% | -7% | -11% | -17% | 73.3% (active) | -1% | 42% | 26.2% | 0% | 18% | -6.15% |
| CCOC(=O)C1=C(C)NC2=C(C(=O)N(c3ccccc3)C2c2ccccc2)C1c1ccccc1 (centres undefined) | 5% | 5% | 72.5% (active) | – | – | – | 3% | 3% | 63.1% | -11% | -11% | 65.6% | -7% | -7% | 49.2% | 8% | 8% | 54.1% |
| COC1CC2CCC(C)[C@](O)(O2)C(=O)C(=O)N2CCCCC2C(=O)OC(C(C)CC2CCC(O)C(OC)C2)CC(=O)C(C)C=C(C)C(OC(=O)CCCN2CCCC2)C(OC)C(=O)C(C)CC(C)/C=C/C=C/C=C\1C (some centres undefined) | – | – | – | 98% (active) | 98% (active) | 92.3% (active) | 97% (active) | 97% (active) | 92.9% (active) | 91% (active) | 96% (active) | 88.2% (active) | 97% (active) | 98% (active) | 92% (active) | 96% (active) | 98% (active) | 91.5% (active) |
